PubChem BioAssay AID504466 (National Center for Advancing Translational Sciences (NCATS), 2011)
In all, about 330,000 compounds went through this assay and about 4,200 (1.3%) were called active. A call without a number means that no potency is given here. Roughly 6% stayed inconclusive and do not appear here. The sample holds actives, similar compounds and a random draw of the others, so the mix is not that of the screen. The call rests on the fitted dose curve; in most records, active means well fitted activation curve with a large enough effect; inconclusive means small, poorly fitted or top-dose-only effect; inactive means no such curve, though single readings can be large or run the other way.

Assay: qHTS screen for small molecules that induce genotoxicity in human embryonic kidney (HEK293T) cells expressing luciferase-tagged ELG1; further: nearly all actives have a fitted effect of over 60% in size
Settings: HEK293T ELG1-luciferase reporter, luminescence, 16 h; series mostly up to 46 µM
In short: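 16 hr compound incubation (37 °C, 5% CO2) of HEK293T cells carrying luciferase-tagged ELG1; luciferase then measured by ONE-Glo luminescence after 30 min at RT.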
Potency means the concentration at half of the fitted maximal effect.

| Compound | Potency |
| --- | --- |
| COc1ccccc1Oc1ccc(N/C=C2/CCCC2=O)cc1 | inactive |
| O=C(Cc1ccccc1)NNC(=O)C1CCN(c2ncccn2)CC1 | inactive |
| C=CC[C@@H](CC(=O)N[C@H](CO)Cc1ccccc1)C(=O)N[C@@H](COC(=O)[C@@H](CC=C)Cc1ccc(F)cc1)Cc1c[nH]c2ccccc12 | inactive |
| O=C(NCCC(=O)N1O[C@@H]2C=C[C@H]1C2)OCC1c2ccccc2-c2ccccc21 | inactive |
| Cc1ccc(S(=O)(=O)NCCC(=O)Nc2ccc(C)c(Cl)c2)cc1C | inactive |
| COc1ccc(NS(=O)(=O)c2ccc(C(=O)Nc3c(C)n(C)n(-c4ccccc4)c3=O)cc2)cc1 | inactive |
| Cc1ccc(SCCC(=O)Nc2cc(C)on2)cc1 | inactive |
| COc1ccc2c(c1OC)C(=O)c1ccccc1C2=O | 5.17 µM (active) |
| O=C(OCCN1C(=O)c2ccccc2C1=O)Oc1ccccc1 | inactive |
| CC(=O)Nc1ccc(-c2nc3ccccc3o2)cc1 | 3.26 µM (active) |
| Cc1ccc(NC(=O)Cn2cnc3c(OCc4ccccc4)ncnc32)cc1C | inactive |
| O=C(Nc1ccc(NC(=O)c2cccs2)cc1)c1ccc2ccccc2c1 | inactive |
| O=C(COC(=O)c1ccco1)Nc1ccc(Cl)cn1 | inactive |
| Cc1ccccc1NC(=O)NNC(=O)OC(C)(C)C | inactive |
| O=C(CSc1ccc(-c2ccc(-n3cccn3)cc2)nn1)Nc1ccc([N+](=O)[O-])cc1 | 18.3 µM (active) |
| COc1ccc(NS(=O)(=O)c2cc(NC(=O)c3ccc(S(=O)(=O)N(C)C)cc3)ccc2N2CCOCC2)cc1 | inactive |
| O=C(NCc1ccccc1Cl)c1csc2c1CCCCC2 | inactive |
| O=C(CSc1nnc(-c2ccncc2)o1)Nc1cccc(Cl)c1 | inactive |
| COc1ccc(COC(=O)c2n[nH]c3ccccc23)cc1F | 14.6 µM (active) |
| COc1ccc(OC)c(-c2csc(-c3cccs3)n2)c1 | inactive |
| COc1cc2c(cc1OC)/C(=C/C(=O)c1ccc(NC(C)=O)cc1)NCC2 | inactive |
| O=C(CCNC(=O)c1ccccc1Cl)NN=Cc1ccco1 | inactive |
| COc1ccccc1CNC(=O)COC(=O)c1cccs1 | inactive |
| C[C@H](CO)N1C[C@H](C)[C@@H](CN(C)Cc2ccc(-c3ccccc3)cc2)Oc2ccc(NC(=O)Cn3cnnn3)cc2C1=O | inactive |
| COC(=O)c1ccc(CNC(=O)c2ccc3oc(C(C)C)nc3c2)cc1 | 20.6 µM (active) |
| O=C(NC1CCCCC1)c1ccc(-c2ccc(Cl)cc2)o1 | inactive |
